Measured values taken from PubChem BioAssay (NCATS).
Results filed as inconclusive are left out. Active and inactive are the calls of the source. Calls follow the shape of the dose curve; as a rule, active = well fitted curve in the direction sought with a large enough effect; inconclusive = small, poorly fitted or top-dose-only effect, or another doubt; inactive = no such curve, though single readings can be large; an effect the other way counts as inactive or inconclusive.

Key:
[1] = Quantitative highthroughput screen to assess conditional lethalithy of NOMO1 cells grown in RPMI1640 with untreated serum (RPMI+s) (AID 1963876); also: nearly all actives have a fitted effect of over 35% in size;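 as to viability: 100% = DMSO wells and 0% = empty wells without cells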
How it was run: (§1)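 Each medium arm—HPLM with 10% dialyzed FBS, or RPMI1640 with 5 mM glucose and 10% untreated or dialyzed FBS—was screened against an 11-point, 3-fold compound titration for 48 h at 37 °C, with CellTiter-Glo luminescence as endpoint.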

[2] = Quantitative highthroughput screen to assess conditional lethalithy of NOMO1 cells grown in RPMI1640 with dialyzed fetal bovine serum (RPMI+ds) (AID 1963877); also: nearly all actives have a fitted effect of over 30% in size;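 as to viability: series mostly up to about 46 µM; 100% = DMSO control wells and 0% = empty wells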
How it was run: as §1

[3] = Quantitative highthroughput screen to assess conditional lethalithy of NOMO1 cells grown in Human Plasma-Like Medium with dialyzed fetal bovine serum (HPLM+ds) (AID 1963878); also: nearly all actives have a fitted effect of over 35% in size;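 as to viability: 100% = DMSO wells and 0% = empty wells on each plate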
How it was run: as §1

[4] = Quantitative highthroughput screen to assess conditional lethalithy of P12 Ichikawa cells grown in Human Plasma-Like Medium with dialyzed fetal bovine serum (HPLM+ds) (AID 1963879); details: Potency: viability; also: nearly all actives have a fitted effect of over 35% in size; as to viability: series mostly up to about 46 µM
How it was run: as §1

[5] = Quantitative highthroughput screen to assess conditional lethalithy of P12 Ichikawa cells grown in RPMI1640 with dialyzed fetal bovine serum (RPMI+ds) (AID 1963880); details: Potency: P12-Ichikawa viability; also: nearly all actives have a fitted effect of over 35% in size;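 as to viability: 100% = DMSO wells and 0% = empty wells on each plate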
How it was run: as §1

[6] = Quantitative highthroughput screen to assess conditional lethalithy of P12 Ichikawa cells grown in RPMI1640 with untreated serum (RPMI+s) (AID 1963881); details: Potency: viability; also: nearly all actives have a fitted effect of over 35% in size;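 as to viability: series mostly up to about 46 µM; 100% = DMSO wells and 0% = empty wells without cells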
How it was run: as §1

[7] = Quantitative highthroughput screen to assess conditional lethalithy of SEM cells grown in Human Plasma-Like Medium with dialyzed fetal bovine serum (HPLM+ds) (AID 1963882); also: nearly all actives have a fitted effect of over 35% in size; as to viability: series mostly up to about 46 µM
How it was run: as §1

[8] = Quantitative highthroughput screen to assess conditional lethalithy of SEM cells grown in RPMI1640 with unreated serum (RPMI+s) (AID 1963883); also: nearly all actives have a fitted effect of over 35% in size;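 as to viability: 100% = DMSO wells and 0% = empty wells without cells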
How it was run: as §1

[9] = Quantitative highthroughput screen to assess conditional lethalithy of SEM cells grown in RPMI1640 with dialyzed fetal bovine serum (RPMI+ds) (AID 1963884); also: nearly all actives have a fitted effect of over 35% in size;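 as to viability: series mostly up to about 46 µM; 100% = DMSO control wells and 0% = empty wells without cells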
How it was run: as §1

[10] = Cellular viability qHTS for adrenocortical cancer (ACC) cell line SW-13 (AID 1963989); details: SW-13 ACC cells viability, CellTiter-Glo, 48 h; activity (max response): stronger effect = lower value; also: nearly all actives have a fitted effect of over 65% in size;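 as to activity (max response): cells grown in serum-free medium with ITS supplement; % is scaled to controls: 0 for no effect and ±100 for the full control effect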
How it was run: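 48 h treatment, SW-13 in ITS/DMEM serum-free; doses up to 46 uM; readout CellTiter-Glo luminescence; curve fit four-parameter logistic.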

[11] = Cellular viability qHTS for adrenocortical cancer (ACC) cell line NCI-H295R (AID 1963990); also: nearly all actives have a fitted effect of over 60% in size
How it was run: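 Compound titrations (up to 46 uM final) are applied to NCI-H295R cultures for 48 h at 37C. Viable cell number is estimated by CellTiter-Glo signal, normalised to DMSO and doxorubicin controls.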
Potency is read from the fitted curve at half-maximal effect.

OC[C@H]1O[C@@H](Oc2ccc(O)cc2)[C@H](O)[C@@H](O)[C@H]1O
inactive: Potency [1] | Potency [2] | Potency [3] | Potency [4] | Potency [5] | Potency [6] | Potency [7] | Potency [8] | Potency [9]

O=C(O)c1cccc(-c2noc(-c3ccccc3F)n2)c1
inactive: Potency [1] | Potency [2] | Potency [3] | Potency [4] | Potency [5] | Potency [6] | Potency [7] | Potency [8] | Potency [9]

COC(=O)[C@@H]1CC2=CC(=O)CC[C@]2(C)[C@@]23O[C@@H]2C[C@@]2(C)[C@H](CC[C@@]24CCC(=O)O4)[C@@H]13
inactive: Potency [1] | Potency [2] | Potency [3] | Potency [4] | Potency [5] | Potency [6] | Potency [7] | Potency [8] | Potency [9]

O=C(O)C1=CO[C@@H](O[C@@H]2O[C@H](CO)[C@H](O)[C@H](O)[C@H]2O)[C@@H]2C(CO)=CC[C@H]12
inactive: Potency [1] | Potency [2] | Potency [3] | Potency [4] | Potency [5] | Potency [6] | Potency [7] | Potency [8] | Potency [9]

COc1ccc(CC2=NN3C([C@@H](CCc4ccccc4)[C@@H](C)O)=NC(C)C3C(=O)N2)cc1OC (stereo partly specified)
inactive: Potency [1] | Potency [2] | Potency [3] | Potency [4] | Potency [5] | Potency [6] | Potency [7] | Potency [8] | Potency [9] | activity (max response) [10] 3.98% | Potency [11]

CCCCc1nc2cc(C=CC(=O)NO)ccc2n1CCN(CC)CC
active: Potency [1] 4.18 µM | Potency [2] 6.62 µM | Potency [3] 4.69 µM | Potency [4] 2.64 µM | Potency [5] 2.96 µM | Potency [6] 2.96 µM | Potency [7] 1.87 µM | Potency [8] 2.09 µM | Potency [9] 2.09 µM

NC(N)=Nc1nc(CSCCC(N)=NS(N)(=O)=O)cs1
inactive: Potency [1] | Potency [2] | Potency [3] | Potency [4] | Potency [5] | Potency [6] | Potency [7] | Potency [8] | Potency [9]

CC(C)[C@H](C(=O)Nc1ccc(C(=O)NO)cc1)c1ccccc1
active: Potency [1] 3.32 µM | Potency [2] 2.64 µM | Potency [3] 2.64 µM | Potency [4] 2.35 µM | Potency [5] 2.35 µM | Potency [6] 2.09 µM | Potency [7] 1.48 µM | Potency [8] 1.66 µM | Potency [9] 1.48 µM | Potency [11] 1.26 µM

COc1cc(O)c2c(c1)C1OC1C[C@H](O)[C@H](O)C(=O)C=CC[C@H](C)OC2=O (stereo partly specified)
active: Potency [1] 13.2 µM | Potency [2] 13.2 µM | Potency [3] 10.5 µM | Potency [4] 18.7 µM | Potency [5] 18.7 µM | Potency [6] 18.7 µM | Potency [7] 4.69 µM | Potency [8] 7.43 µM | Potency [9] 4.18 µM | Potency [10] 15.8 µM | Potency [11] 15.8 µM

COc1cccc(Nc2c(C(N)=O)cnc3c(C)cc(S(=O)(=O)c4cccc(C(=O)N(C)C)c4)cc23)c1
inactive: Potency [1] | Potency [2] | Potency [3] | Potency [4] | Potency [5] | Potency [6] | Potency [7] | Potency [8] | Potency [9] | activity (max response) [10] 11.8% | Potency [11]

O=C1C[C@@H](c2ccc(O)cc2)Oc2cc(O)cc(O)c21
inactive: Potency [1] | Potency [2] | Potency [3] | Potency [4] | Potency [5] | Potency [6] | Potency [7] | Potency [8] | Potency [9] | activity (max response) [10] -16.9% | Potency [11]

C[C@H](O)[C@@H]1C(=O)N2C(C(=O)O)=C(S[C@@H]3CN[C@H](CNS(N)(=O)=O)C3)[C@@H](C)[C@@H]12
inactive: Potency [1] | Potency [2] | Potency [3] | Potency [4] | Potency [5] | Potency [6] | Potency [7] | Potency [8] | Potency [9] | activity (max response) [10] 8.99% | Potency [11]

O=Nc1c(-c2c(O)[nH]c3cc(Br)ccc23)[nH]c2ccccc12
active: Potency [1] 14.8 µM | Potency [2] 10.5 µM | Potency [3] 5.9 µM | Potency [4] 4.18 µM | Potency [5] 5.9 µM | Potency [6] 4.69 µM | Potency [7] 0.833 µM | Potency [8] 0.743 µM | Potency [9] 0.833 µM | Potency [10] 11.2 µM | Potency [11] 10 µM

CCN(C(=O)c1c(O)c2c(Cl)cccc2n(C)c1=O)c1ccccc1
active: Potency [1] 1.66 µM | Potency [2] 2.64 µM | Potency [3] 1.32 µM | Potency [4] 3.32 µM | Potency [5] 1.66 µM | Potency [6] 2.35 µM | Potency [7] 0.59 µM | Potency [8] 0.332 µM | Potency [9] 0.418 µM | Potency [10] 7.94 µM

COc1cc2nc(-c3ccc(N4CCN(C)CC4)cc3)nc(NCCN3CCOCC3)c2cc1OC
active: Potency [1] 1.66 µM | Potency [2] 0.743 µM | Potency [3] 0.526 µM | Potency [4] 5.26 µM | Potency [5] 2.64 µM | Potency [6] 2.96 µM | Potency [7] 0.166 µM | Potency [8] 0.469 µM | Potency [9] 0.372 µM | Potency [10] 17.8 µM | Potency [11] 3.55 µM
